The source of these data is PubChem BioAssay (Tox21).

Experiment [1] can be described thus: qHTS assay to identify small molecule agonists of the peroxisome proliferator-activated receptor delta (PPARd) signaling pathway - cell viability counter screen (AID 743211). Also: nearly all actives have a fitted effect of over 55% in size. Also: potency is read from the fitted curve at half-maximal effect. Summed up: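 Multiplexed format: after the 2 h room-temperature LiveBLAzer B/G FRET step, CellTiter-Glo was added to the same wells. Luminescence after 30 min gave cell viability; compound exposure was 17 h at 37C.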
A general note: Quantitative high-throughput screening tests each substance at several concentrations.

In experiment [2] the target is Peroxisome proliferator-activated receptor delta (Homo sapiens) (UniProt Q03181). As to the kind of experiment: qHTS assay to identify small molecule agonists of the peroxisome proliferator-activated receptor delta (PPARd) signaling pathway (AID 743212; calls by dose curve;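 also: HEK293H cells with PPARd UAS beta-lactamase reporter GeneBLAzer system; % is scaled to controls: 0 for no effect and ±100 for the full control effect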). Put shortly:
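Beta-lactamase reporter readout: a ratiometric FRET signal from the LiveBLAzer substrate after 2 h at room temperature. Compound exposure at 37 °C in PPARδ-bla HEK293H cells driven by an upstream activator sequence.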

Experiment [3] in a line: qHTS assay to identify small molecule antagonists of the peroxisome proliferator-activated receptor delta (PPARd) signaling pathway - cell viability counter screen (AID 743213). Also: % is scaled to controls: 0 for no effect and ±100 for the full control effect; nearly all actives have a fitted effect of over 50% in size. Summed up:
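Viability counter-screen, qHTS format: PPARd-bla HEK293H, L165041 300 nM final, 17 h compound exposure at 37 C, CellTiter-Glo luminescence after 30 min RT.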

The nature of experiment [4]: qHTS assay to identify small molecule agonists of the farnesoid-X-receptor (FXR) signaling pathway - cell viability counter screen (AID 743218). Also: nearly all actives have a fitted effect of over 45% in size. Also: potency is read from the fitted curve at half-maximal effect. Put shortly:
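Same-well cytotoxicity check on FXR-UAS-bla HEK 293T cells: 5 h attachment, 16 h compound at 37 C, CellTiter-Glo luminescence read at room temperature after 30 min.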

The target of experiment [5] is Bile acid receptor (Homo sapiens) (UniProt Q96RI1). As to the kind of experiment: qHTS assay to identify small molecule agonists of the farnesoid-X-receptor (FXR) signaling pathway (AID 743220; active = well fitted activation curve with a large enough effect in the signal ratio in the repeat runs, not every such curve was filed as active; the % refers to the signal ratio; also: % is scaled to controls: 0 for no effect and ±100 for the full control effect). Summed up: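 FXR-UAS-bla HEK 293T cells carrying a UAS-driven beta-lactamase reporter were plated for 5 h at 37C/5% CO2, then exposed to DMSO-dissolved Tox21 10K compounds for 16 h at 37C. A LiveBLAzer B/G FRET substrate was loaded for 2 h at room temperature before fluorescence reading.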
Sequence of Bile acid receptor (Homo sapiens) (Q96RI1 whole entry, looked up): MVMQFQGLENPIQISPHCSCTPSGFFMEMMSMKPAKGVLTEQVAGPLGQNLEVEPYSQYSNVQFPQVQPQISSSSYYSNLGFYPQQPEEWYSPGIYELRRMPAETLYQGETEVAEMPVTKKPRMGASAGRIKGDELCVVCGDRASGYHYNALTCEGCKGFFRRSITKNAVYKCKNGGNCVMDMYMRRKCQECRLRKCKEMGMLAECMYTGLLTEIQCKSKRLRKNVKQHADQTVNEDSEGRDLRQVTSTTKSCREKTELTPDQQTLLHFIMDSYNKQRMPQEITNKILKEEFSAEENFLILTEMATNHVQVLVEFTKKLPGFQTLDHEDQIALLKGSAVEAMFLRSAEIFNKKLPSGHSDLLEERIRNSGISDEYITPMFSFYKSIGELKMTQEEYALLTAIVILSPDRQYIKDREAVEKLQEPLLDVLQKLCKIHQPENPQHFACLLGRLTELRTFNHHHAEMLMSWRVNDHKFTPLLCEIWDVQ

A short description of experiment [6]: qHTS assay to identify small molecule antagonists of the farnesoid-X-receptor (FXR) signaling pathway - cell viability counter screen (AID 743221; active = well fitted cell-killing curve with a large enough effect in the repeat runs, not every such curve was filed as active; also: % is scaled to controls: 0 for no effect and ±100 for the full control effect; nearly all actives have a fitted effect of over 50% in size). Put shortly:
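CellTiter-Glo, 30 min RT, luminescence; same wells as the LiveBLAzer FRET read. Cells: FXR-UAS-bla HEK 293T. Treatment: compound with chenodeoxycholic acid 50 uM final, 16 h at 37 C.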

Experiment [7] concerns the target Vitamin D3 receptor (Homo sapiens) (UniProt P11473). As to the kind of experiment: qHTS assay to identify small molecule agonists of the vitamin D receptor (VDR) signaling pathway (AID 743222; calls by dose curve; also: % is scaled to controls: 0 for no effect and ±100 for the full control effect). Summed up: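 Using LiveBLAzer B/G FRET detection, agonism was scored in VDR-bla cells exposed overnight (16 h, 37C) to DMSO-dissolved compounds; substrate incubation was 2 h at room temperature.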

For experiment [8] the target is unchanged. The experiment is described as follows: qHTS assay to identify small molecule antagonists of the vitamin D receptor (VDR) signaling pathway (AID 743223; active = well fitted inhibition curve with a large enough effect in the signal ratio in the repeat runs, not every such curve was filed as active; the % refers to the signal ratio; also: % is scaled to controls: 0 for no effect and ±100 for the full control effect). Put shortly:
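After VDR-bla cells are plated and left 4 h at 37C, DMSO-dissolved compounds and 3 nM (final) calcitriol agonist are added. Incubation continues 16 h at 37C; FRET beta-lactamase substrate then develops 2 h at room temperature.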

The nature of experiment [9]: qHTS assay to identify small molecule agonists of the vitamin D receptor (VDR) signaling pathway - cell viability counter screen (AID 743224). Also: series mostly up to about 63 µM; % is scaled to controls: 0 for no effect and ±100 for the full control effect; nearly all actives have a fitted effect of over 50% in size. Put shortly:
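Counter screen for cytotoxicity: VDR-bla cells at 2,000 cells/well, 16 h compound exposure, then CellTiter-Glo luminescence after the beta-lactamase measurement.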

Experiment [10] can be described thus: qHTS assay to identify small molecule antagonists of the vitamin D receptor (VDR) signaling pathway - cell viability counter screen (AID 743225). Also: % is scaled to controls: 0 for no effect and ±100 for the full control effect; nearly all actives have a fitted effect of over 50% in size. Put shortly: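 Cytotoxicity toward the VDR-bla HEK 293T line was scored by ATP-based CellTiter-Glo luminescence, read in the wells already used for the beta-lactamase readout after 16 h compound treatment under 3 nM 1-alpha,25-dihydroxyvitamin D3 stimulation.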

Experiment [11] is described as follows: qHTS assay to identify small molecule agonists of the NFkB signaling pathway - cell viability counter screen (AID 1159515; calls by dose curve; also: series mostly up to about 61 µM; % is scaled to controls: 0 for no effect and ±100 for the full control effect; nearly all actives have a fitted effect of over 55% in size). Summed up:
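Counter screen run alongside the NFkB-bla agonist assay: ME-180 reporter cells exposed to compounds for 5 hr, then lysed with CellTiter-Glo in the same wells. Luminescence, read after 30 min, reflects viable cells.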

Experiment [12] can be described thus: qHTS assay to identify small molecule agonists of the endoplasmic reticulum stress response signaling pathway (AID 1159516; active = well fitted activation curve with a large enough effect in the signal ratio in the repeat runs, not every such curve was filed as active; the % refers to the signal ratio; also: % is scaled to controls: 0 for no effect and ±100 for the full control effect). Put shortly: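 For this screen, HeLa cells stably carrying beta-lactamase under the ER stress response element received test compounds, positive controls or DMSO for 5 hr at 37 C; B/G FRET substrate was then added and dual-wavelength emission recorded.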

Experiment [13] is described as follows: qHTS assay to identify small molecule agonists of the endoplasmic reticulum stress response signaling pathway - cell viability counter screen (AID 1159517; calls by dose curve). Put shortly:
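ESRE-bla HeLa cells (1,500/well) were plated overnight at 37 C and exposed to compounds for 5 hr. After the 2 hr beta-lactamase substrate read, CellTiter-Glo went into the same wells, and luminescence was read after 30 min at room temperature.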

Experiment [14] in a line: qHTS assay to identify small molecule agonists of the AP-1 signaling pathway (AID 1159526; calls by dose curve; also: % is scaled to controls: 0 for no effect and ±100 for the full control effect).
The target of experiment [15] is Peroxisome proliferator-activated receptor delta (Homo sapiens) (UniProt Q03181). The experiment is described as follows: qHTS assay to identify small molecule antagonists of the peroxisome proliferator-activated receptor delta (PPARd) signaling pathway (AID 743215; active = well fitted inhibition curve with a large enough effect in the signal ratio in the repeat runs, not every such curve was filed as active; the % refers to the signal ratio). Summed up:
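Screen format: qHTS, antagonist mode. HEK293H PPARd-bla cells received compound and 300 nM L165041 (final), 17 h, 37 C. Beta-lactamase detected via FRET substrate fluorescence, 2 h, room temperature.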

Experiment [16] can be described thus: qHTS assay to identify small molecule agonists of the NFkB signaling pathway (AID 1159509; active = well fitted curve in the direction sought with a large enough effect in the signal ratio in the repeat runs, not every such curve was filed as active; the % refers to the signal ratio). Summed up: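 Pathway activation was measured in ME-180 cells stably expressing beta-lactamase under NF-kB response element control. Substrate cleavage was read as the 460/530 nm emission shift after 5 hr compound incubation.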
The nature of experiment [17]: qHTS assay to identify small molecule antagonists of the retinoid-related orphan receptor gamma (ROR-gamma) signaling pathway - cell viability counter screen (AID 1159520). Put shortly:
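Cytotoxicity was read from cellular ATP (CellTiter-Glo luminescence) after 16 hr at 37 C with 1 uM doxycycline induction. The inducer was added 2 hr after compound transfer to Tet-on ROR gamma CHO cells.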

Experiment [18] can be described thus: qHTS assay to identify small molecule agonists of the AP-1 signaling pathway - cell viability counter screen (AID 1159525; calls by dose curve; also: nearly all actives have a fitted effect of over 55% in size). Put shortly:
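Intracellular ATP by Cell Titer Glo luminescence (30 min, RT) in the same ME-180 AP-1-bla wells after the 5 h compound exposure at 37 °C. Normalised to tetra n-octyl ammonium bromide and DMSO controls.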

Experiment [19] deals with Nuclear receptor ROR-gamma (Homo sapiens) (UniProt P51449). As to the kind of experiment: qHTS assay to identify small molecule antagonists of the retinoid-related orphan receptor gamma (ROR-gamma) signaling pathway (AID 1159521). Put shortly: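 Readout: ONE-Glo luciferase luminescence, 30 min at room temperature. System: Tet-on RORγ CHO, RORE-LUC. Sequence: compound 2 h, doxycycline 1 uM final, 16 h at 37 C.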

Experiment [20] addresses Bile acid receptor (Homo sapiens) (UniProt Q96RI1). As to the kind of experiment: qHTS assay to identify small molecule antagonists of the farnesoid-X-receptor (FXR) signaling pathway (AID 743217; active = well fitted inhibition curve with a large enough effect in the signal ratio in the repeat runs, not every such curve was filed as active; the % refers to the signal ratio; also: % is scaled to controls: 0 for no effect and ±100 for the full control effect). Put shortly:
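Quantitative HTS, beta-lactamase reporter format: FXR-UAS-bla HEK 293T cells co-treated 16 h at 37 °C with compounds and 50 uM final chenodeoxycholic acid, then read by B/G FRET fluorescence.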

Molecules are shown by their SMILES. Inconclusive results are not listed. Unmarked numbers belong to inactive results. The source made the active and inactive calls. Unless noted, calls follow the shape of the dose curve; as a rule, active = well fitted curve in the direction sought with a large enough effect in the repeat runs; inconclusive = weak or mixed curves; inactive = no such curve, though single readings can be large; an effect the other way counts as inactive or inconclusive.

Sequence of Peroxisome proliferator-activated receptor delta (Homo sapiens) (Q03181 whole entry, looked up): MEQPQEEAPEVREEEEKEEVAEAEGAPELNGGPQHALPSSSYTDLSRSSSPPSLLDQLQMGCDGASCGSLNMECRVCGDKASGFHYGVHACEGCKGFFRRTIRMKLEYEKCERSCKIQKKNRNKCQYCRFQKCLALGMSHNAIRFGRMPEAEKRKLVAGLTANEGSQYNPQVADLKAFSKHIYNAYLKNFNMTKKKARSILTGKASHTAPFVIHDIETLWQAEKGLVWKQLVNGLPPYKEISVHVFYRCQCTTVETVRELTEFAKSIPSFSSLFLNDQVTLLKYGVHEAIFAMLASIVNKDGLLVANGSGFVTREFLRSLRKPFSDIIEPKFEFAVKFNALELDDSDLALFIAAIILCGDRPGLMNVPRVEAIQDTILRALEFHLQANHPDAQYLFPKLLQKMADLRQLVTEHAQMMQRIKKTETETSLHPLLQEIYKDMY
Sequence of Vitamin D3 receptor (Homo sapiens) (P11473 whole entry, looked up): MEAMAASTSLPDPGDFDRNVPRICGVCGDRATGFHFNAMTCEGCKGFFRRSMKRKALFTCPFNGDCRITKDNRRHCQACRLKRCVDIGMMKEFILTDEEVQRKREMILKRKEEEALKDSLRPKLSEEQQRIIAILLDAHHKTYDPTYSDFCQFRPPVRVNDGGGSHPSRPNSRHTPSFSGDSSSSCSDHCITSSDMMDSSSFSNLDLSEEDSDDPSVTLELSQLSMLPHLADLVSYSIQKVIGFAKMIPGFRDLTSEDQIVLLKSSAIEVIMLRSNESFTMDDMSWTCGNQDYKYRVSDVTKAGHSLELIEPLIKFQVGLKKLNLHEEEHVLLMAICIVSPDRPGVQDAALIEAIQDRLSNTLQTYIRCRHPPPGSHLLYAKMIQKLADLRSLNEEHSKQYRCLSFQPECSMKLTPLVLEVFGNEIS

As to `CCC/C=C/CO`, the Potency result in [1], in experiment [3], in experiment [4], in experiment [9], in experiment [10] and in experiment [14] was “inactive” each time. Moreover, the result in experiment [2], in experiment [5], in [6], in [7], in [8] and in experiment [11] was inactive. For the same compound, the compound was called inactive in experiment [12] and in experiment [13].

For the compound `O=C(Cl)c1cccc([N+](=O)[O-])c1`, the Potency entry in experiment [1], in experiment [4], in [9], in experiment [17] and in experiment [14] was “inactive” each time. Also, the result in experiment [2], in [15], in [5], in experiment [6], in [7] and in experiment [8] was inactive. Also, the result in experiment [16], in experiment [11], in experiment [12] and in experiment [18] was inactive.

Consider `CCCCCCCCCCCCOCCOS(=O)(=O)O`, for which the Potency entry in experiment [4], in [17] and in [19] was “inactive” each time. The result in experiment [7], in [16], in [11] and in experiment [12] was inactive.

`CN(C)C(=O)NC1(c2ccccc2)CCN(CCC[C@]2(c3ccc(Cl)c(Cl)c3)CCCN(C(=O)c3ccccc3)C2)CC1`: the values for the Potency in [1] and in [4] were 9.28 µM (active) and 11.7 µM (active), respectively. The call in experiment [15], in experiment [6], in experiment [7], in experiment [16], in [11] and in [12] was inactive. Moreover, the Potency result in experiment [9] was “inactive”. Also, the activity, negative = cytotoxicity in experiment [17] was -2.5% [at 19 µM]. Moreover, the activity change, negative = inhibition in experiment [19] is -21% [at 19 µM]. Besides, the activation in experiment [14] was 11.5% [at 15.8 µM].

Consider `Cc1cc(NS(=O)(=O)c2ccc(N)cc2)nc(C)n1`, for which the Potency entry in experiment [1], in [3], in experiment [4], in experiment [9], in experiment [10] and in [17] was “inactive” in each case. Besides, the Potency entry in [14] is “inactive”. Further, the outcome in [2], in [15], in [6], in experiment [16], in experiment [11] and in [12] was inactive. In experiment [18], the outcome was inactive.

Regarding `COc1nc(C)nc(NC(=O)NS(=O)(=O)c2ccccc2OCCCl)n1`, the Potency entry in experiment [1], in experiment [3], in experiment [4], in experiment [9], in [10] and in experiment [17] was “inactive” throughout. The Potency entry in experiment [14] was “inactive”. The outcome in [2], in [15], in experiment [20], in experiment [5], in experiment [6] and in [7] was inactive. For the same compound, the compound was classed as inactive in [16], in experiment [11], in experiment [12] and in experiment [18].

Turning to `CCCCNc1cc(C(=O)O)cc(S(N)(=O)=O)c1Oc1ccccc1`, the Potency result in experiment [1], in [4], in [9], in [10], in experiment [17] and in [14] was “inactive” each time. Also, the compound was called inactive in [7], in experiment [8], in [16], in experiment [11], in experiment [12] and in [18].

For the compound `CCCN(CCC)C(=O)C(CCC(=O)O)NC(=O)c1ccccc1` (stereo not given), the Potency entry in experiment [1], in [3], in experiment [4], in [9], in experiment [10] and in experiment [17] was “inactive” each time. The Potency result in experiment [19] and in [14] was “inactive” in each case. The outcome in experiment [2], in experiment [15], in experiment [6], in experiment [7], in experiment [16] and in [11] was inactive. Further, in experiment [12], the call was inactive.

As for `NC(Cc1ccc(F)cc1)C(=O)O` (stereo not given), the activity change, negative = cytotoxicity is -0.221% [at 5.95 µM] in [1] and 0.52% [at 5.95 µM] in [9]. Further, the activation in [2] is 5.3% [at 5.95 µM]; in [7], 5.15% [at 6.01 µM]; in experiment [16], -1.04% [at 6.95 µM]; in experiment [12], -3.08% [at 6.95 µM]. Further, the viability change, negative = cytotoxic in experiment [3] was 5.29% [at 6.26 µM]; in experiment [4] it was 4.49% [at 5.95 µM]; in [10] it was 2.79% [at 6.95 µM]; in experiment [18], -5.13% [at 6.97 µM]. For the same compound, in [15], the ratio activity, negative = inhibition was 5.05% [at 6.26 µM]. In addition, the activity change, negative = inhibition in experiment [8] was 0.285% [at 6.95 µM]; in experiment [19], -13.5% [at 8.39 µM]. For the same compound, in experiment [11], the activity, negative = cytotoxic is -7.23% [at 6.95 µM]. The activity, negative = cytotoxicity in experiment [17] is 9.21% [at 8.39 µM].

In the case of `COc1ccccc1N1CCN(CCCNc2cc(=O)n(C)c(=O)n2C)CC1`, the Potency entry in [1], in [9], in experiment [10], in [17] and in experiment [14] was “inactive” in each case. The outcome in experiment [2], in experiment [15], in experiment [6], in [7], in experiment [8] and in experiment [16] was inactive. Besides, the compound was classed as inactive in [11], in experiment [12] and in experiment [18].
